Assay results published in article PMC7862700, “An all-to-all approach to the identification of sequence-specific readers for epigenetic DNA modifications on cytosine”.

Columns and labels:
Experiment in all cases: DAPPL (digital affinity profiling via proximity ligation, sequencing); 10 mM Tris-HCl pH 7.5, 50 mM NaCl, 1 mM DTT, 4% glycerol, room temperature, 30 min; GST-TFs on glutathione beads, 16-mer random dsDNA library, 0.1% formaldehyde crosslink after washing; high values mean tight binding
FLI1 = molecular target: T1, FLI1 (Homo sapiens, UniProt Q01543 1-452); settings: protein: recombinant; tags: N-terminal GST; dsDNA, one strand shown
T1 sequence: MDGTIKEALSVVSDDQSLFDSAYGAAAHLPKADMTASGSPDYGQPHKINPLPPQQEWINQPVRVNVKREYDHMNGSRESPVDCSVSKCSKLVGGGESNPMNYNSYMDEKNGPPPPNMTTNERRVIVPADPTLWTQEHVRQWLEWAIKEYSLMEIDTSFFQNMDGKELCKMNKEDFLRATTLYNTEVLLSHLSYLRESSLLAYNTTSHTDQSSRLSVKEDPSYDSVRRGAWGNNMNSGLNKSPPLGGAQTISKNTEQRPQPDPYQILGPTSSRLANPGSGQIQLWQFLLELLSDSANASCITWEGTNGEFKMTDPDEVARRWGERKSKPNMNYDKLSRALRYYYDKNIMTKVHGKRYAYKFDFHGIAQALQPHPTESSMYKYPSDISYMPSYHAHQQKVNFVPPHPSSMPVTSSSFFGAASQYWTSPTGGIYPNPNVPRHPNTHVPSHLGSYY
Method in brief: (§1)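 Human transcription factors carrying a GST fusion were produced in yeast, bound to glutathione beads, tagged with DNA barcodes and pooled together with a tag-only sample. Each pool was held with 200 nmole of a random double-stranded 16-mer DNA library in Tris/NaCl/DTT/glycerol buffer for 30 min at room temperature, then washed, crosslinked in 0.1% formaldehyde, proximity-ligated with BsaI/T4 ligase (1 h, 37 °C), PCR-amplified and sequenced on an Illumina NextSeq500. Binding signal is the read frequency of each hexamer for a given factor divided by its frequency in the tag-only sample.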

ELK1 = molecular target: T2, ELK1 (Homo sapiens, UniProt P19419 1-428); settings: protein: recombinant; tags: N-terminal GST; dsDNA, one strand shown
T2 sequence: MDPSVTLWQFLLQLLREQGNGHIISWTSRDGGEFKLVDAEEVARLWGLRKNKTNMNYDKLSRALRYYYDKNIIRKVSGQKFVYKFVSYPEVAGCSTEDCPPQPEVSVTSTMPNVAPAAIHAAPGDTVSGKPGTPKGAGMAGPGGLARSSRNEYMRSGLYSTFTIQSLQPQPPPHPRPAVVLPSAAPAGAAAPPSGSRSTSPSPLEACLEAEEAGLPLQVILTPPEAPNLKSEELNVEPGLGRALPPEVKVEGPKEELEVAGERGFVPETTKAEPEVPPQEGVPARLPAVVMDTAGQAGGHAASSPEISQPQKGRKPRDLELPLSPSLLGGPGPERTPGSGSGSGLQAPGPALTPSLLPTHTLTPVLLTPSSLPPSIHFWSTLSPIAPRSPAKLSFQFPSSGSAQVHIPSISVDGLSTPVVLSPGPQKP
Method in brief: as §1

GABPA = molecular target: T3, GABPA (Homo sapiens, UniProt Q06546 1-454); settings: protein: recombinant; tags: N-terminal GST; dsDNA, one strand shown
T3 sequence: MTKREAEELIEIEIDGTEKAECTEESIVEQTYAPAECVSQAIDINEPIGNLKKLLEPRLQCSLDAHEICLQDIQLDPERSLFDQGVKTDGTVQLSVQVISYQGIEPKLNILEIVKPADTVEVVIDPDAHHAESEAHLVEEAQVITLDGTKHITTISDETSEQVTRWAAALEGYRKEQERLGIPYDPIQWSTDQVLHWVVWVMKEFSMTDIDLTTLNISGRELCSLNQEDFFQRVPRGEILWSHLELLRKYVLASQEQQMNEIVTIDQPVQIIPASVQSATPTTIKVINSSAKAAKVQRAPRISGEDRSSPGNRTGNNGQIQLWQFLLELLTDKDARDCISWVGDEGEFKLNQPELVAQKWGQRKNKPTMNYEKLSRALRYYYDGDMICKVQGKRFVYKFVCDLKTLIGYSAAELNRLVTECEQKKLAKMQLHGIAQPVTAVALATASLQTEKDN
Method in brief: as §1

ERG = molecular target: T4, ERG (Homo sapiens, UniProt P11308 1-479); settings: protein: recombinant; tags: N-terminal GST; dsDNA, one strand shown
T4 sequence: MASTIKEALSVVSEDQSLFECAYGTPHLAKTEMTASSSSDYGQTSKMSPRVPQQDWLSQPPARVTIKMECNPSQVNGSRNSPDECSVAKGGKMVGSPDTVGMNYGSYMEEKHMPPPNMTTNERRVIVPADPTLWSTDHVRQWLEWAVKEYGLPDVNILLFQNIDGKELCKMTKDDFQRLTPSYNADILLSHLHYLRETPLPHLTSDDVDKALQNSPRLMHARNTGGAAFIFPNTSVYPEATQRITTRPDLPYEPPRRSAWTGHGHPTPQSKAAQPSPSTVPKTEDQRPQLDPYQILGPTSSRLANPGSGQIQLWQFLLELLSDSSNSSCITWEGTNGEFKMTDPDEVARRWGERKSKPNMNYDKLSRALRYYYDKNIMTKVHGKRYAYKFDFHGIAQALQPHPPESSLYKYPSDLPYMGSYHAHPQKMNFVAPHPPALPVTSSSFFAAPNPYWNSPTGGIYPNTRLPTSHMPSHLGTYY
Method in brief: as §1

ELF1 = ELF1 (Homo sapiens, UniProt P32519 1-619); settings: protein: recombinant; tags: N-terminal GST; dsDNA, one strand shown
Method in brief: as §1

EHF = molecular target: T5, EHF (Homo sapiens, UniProt Q9NZC4 1-300); settings: protein: recombinant; tags: N-terminal GST; dsDNA, one strand shown
T5 sequence: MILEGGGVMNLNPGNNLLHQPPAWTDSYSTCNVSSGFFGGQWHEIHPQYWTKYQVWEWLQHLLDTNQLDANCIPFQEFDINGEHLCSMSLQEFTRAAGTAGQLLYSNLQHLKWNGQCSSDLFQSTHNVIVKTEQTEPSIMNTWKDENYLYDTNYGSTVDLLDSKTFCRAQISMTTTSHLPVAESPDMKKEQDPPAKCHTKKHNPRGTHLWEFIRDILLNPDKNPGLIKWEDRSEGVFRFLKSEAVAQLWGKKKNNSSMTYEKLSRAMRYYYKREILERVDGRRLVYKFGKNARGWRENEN
Method in brief: as §1

SPI1 = SPI1 (Homo sapiens, UniProt P17947 1-270); settings: protein: recombinant; tags: N-terminal GST; dsDNA, one strand shown
Method in brief: as §1

SPIB = SPIB (Homo sapiens, UniProt Q01892 1-262); settings: protein: recombinant; tags: N-terminal GST; dsDNA, one strand shown
Method in brief: as §1

ELK3 = molecular target: T6, ELK3 (Homo sapiens, UniProt P41970 1-407); settings: protein: recombinant; tags: N-terminal GST; dsDNA, one strand shown
T6 sequence: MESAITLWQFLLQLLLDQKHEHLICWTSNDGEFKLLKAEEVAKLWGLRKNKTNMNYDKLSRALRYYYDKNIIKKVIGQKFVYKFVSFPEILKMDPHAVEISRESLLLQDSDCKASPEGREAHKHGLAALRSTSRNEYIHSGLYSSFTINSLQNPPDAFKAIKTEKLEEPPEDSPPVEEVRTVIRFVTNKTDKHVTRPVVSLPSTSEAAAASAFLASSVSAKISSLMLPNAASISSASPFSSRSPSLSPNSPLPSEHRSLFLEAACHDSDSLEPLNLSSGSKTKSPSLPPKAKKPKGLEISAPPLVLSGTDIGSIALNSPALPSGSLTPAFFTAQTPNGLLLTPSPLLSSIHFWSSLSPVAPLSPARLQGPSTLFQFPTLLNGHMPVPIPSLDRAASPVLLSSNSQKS
Method in brief: as §1

FEV = molecular target: T7, FEV (Homo sapiens, UniProt Q99581 1-238); settings: protein: recombinant; tags: N-terminal GST; dsDNA, one strand shown
T7 sequence: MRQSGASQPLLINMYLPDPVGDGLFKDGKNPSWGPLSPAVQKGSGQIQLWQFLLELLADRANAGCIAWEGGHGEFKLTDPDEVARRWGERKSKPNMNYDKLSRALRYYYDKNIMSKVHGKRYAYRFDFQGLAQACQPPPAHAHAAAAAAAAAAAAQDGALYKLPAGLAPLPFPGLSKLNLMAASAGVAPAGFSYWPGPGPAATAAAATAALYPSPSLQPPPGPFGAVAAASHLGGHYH
Method in brief: as §1

ETV5 = ETV5 (Homo sapiens, UniProt P41161 1-510); settings: protein: recombinant; tags: N-terminal GST; dsDNA, one strand shown
Method in brief: as §1

HSF1 = HSF1 (Homo sapiens, UniProt Q00613 1-529); settings: protein: recombinant; tags: N-terminal GST; chain copies: 3; dsDNA, one strand shown
Method in brief: as §1

SPIC = molecular target: T8, SPIC (Homo sapiens, UniProt Q8N5J4 1-248); settings: protein: recombinant; tags: N-terminal GST; dsDNA, one strand shown
T8 sequence: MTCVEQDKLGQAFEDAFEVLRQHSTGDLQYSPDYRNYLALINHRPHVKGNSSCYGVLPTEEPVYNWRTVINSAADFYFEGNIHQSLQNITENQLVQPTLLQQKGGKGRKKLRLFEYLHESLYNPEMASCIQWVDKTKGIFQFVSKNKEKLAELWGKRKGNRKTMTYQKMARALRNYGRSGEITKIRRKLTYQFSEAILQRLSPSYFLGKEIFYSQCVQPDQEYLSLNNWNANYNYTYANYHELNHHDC
Method in brief: as §1

ELF4 = ELF4 (Homo sapiens, UniProt Q99607 1-663); settings: protein: recombinant; tags: N-terminal GST; dsDNA, one strand shown
Method in brief: as §1

ELK4 = molecular target: T9, ELK4 (Homo sapiens, UniProt P28324-2 1-405); settings: protein: recombinant; tags: N-terminal GST; dsDNA, one strand shown
T9 sequence: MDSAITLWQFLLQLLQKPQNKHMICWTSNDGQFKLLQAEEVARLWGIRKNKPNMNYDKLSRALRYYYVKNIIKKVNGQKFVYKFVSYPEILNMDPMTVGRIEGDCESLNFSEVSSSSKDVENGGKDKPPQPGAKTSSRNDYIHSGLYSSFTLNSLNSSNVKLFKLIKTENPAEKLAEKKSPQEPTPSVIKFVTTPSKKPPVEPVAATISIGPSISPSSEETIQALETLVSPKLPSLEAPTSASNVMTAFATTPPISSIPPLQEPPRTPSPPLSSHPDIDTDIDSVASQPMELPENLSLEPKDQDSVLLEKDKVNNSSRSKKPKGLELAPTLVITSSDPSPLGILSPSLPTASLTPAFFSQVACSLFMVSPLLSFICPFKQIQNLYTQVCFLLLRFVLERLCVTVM
Method in brief: as §1

ETV2 = molecular target: T10, ETV2 (Homo sapiens, UniProt O00321 1-342); settings: protein: recombinant; tags: N-terminal GST; dsDNA, one strand shown
T10 sequence: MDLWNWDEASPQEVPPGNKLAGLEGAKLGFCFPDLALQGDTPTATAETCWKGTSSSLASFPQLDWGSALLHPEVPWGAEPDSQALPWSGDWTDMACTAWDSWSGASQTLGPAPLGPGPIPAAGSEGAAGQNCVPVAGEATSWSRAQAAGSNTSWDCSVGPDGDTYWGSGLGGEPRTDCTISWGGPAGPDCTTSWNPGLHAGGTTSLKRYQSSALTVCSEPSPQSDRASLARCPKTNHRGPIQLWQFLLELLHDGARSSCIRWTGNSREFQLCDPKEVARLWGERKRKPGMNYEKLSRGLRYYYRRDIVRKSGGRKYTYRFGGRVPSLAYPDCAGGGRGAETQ
Method in brief: as §1

CRX = CRX (Homo sapiens, UniProt O43186 1-299); settings: protein: recombinant; tags: N-terminal GST; dsDNA, one strand shown
Method in brief: as §1

ETV1 = ETV1 (Homo sapiens, UniProt P50549 1-477); settings: protein: recombinant; tags: N-terminal GST; dsDNA, one strand shown
Method in brief: as §1

Chain of ETV1 (P50549 whole entry): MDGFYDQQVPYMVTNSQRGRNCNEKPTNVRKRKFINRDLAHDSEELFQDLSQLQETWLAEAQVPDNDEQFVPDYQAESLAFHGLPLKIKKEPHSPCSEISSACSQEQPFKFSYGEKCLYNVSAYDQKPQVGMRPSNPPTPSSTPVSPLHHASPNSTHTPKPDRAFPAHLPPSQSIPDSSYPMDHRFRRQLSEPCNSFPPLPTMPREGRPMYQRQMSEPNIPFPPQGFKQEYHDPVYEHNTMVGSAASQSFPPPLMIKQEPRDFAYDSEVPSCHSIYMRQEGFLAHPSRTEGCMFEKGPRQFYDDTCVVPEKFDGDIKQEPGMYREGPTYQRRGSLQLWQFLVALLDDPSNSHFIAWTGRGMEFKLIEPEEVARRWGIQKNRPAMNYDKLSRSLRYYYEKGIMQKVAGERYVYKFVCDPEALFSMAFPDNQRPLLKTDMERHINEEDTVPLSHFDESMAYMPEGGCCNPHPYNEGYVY
Chain of ELF4 (Q99607 whole entry): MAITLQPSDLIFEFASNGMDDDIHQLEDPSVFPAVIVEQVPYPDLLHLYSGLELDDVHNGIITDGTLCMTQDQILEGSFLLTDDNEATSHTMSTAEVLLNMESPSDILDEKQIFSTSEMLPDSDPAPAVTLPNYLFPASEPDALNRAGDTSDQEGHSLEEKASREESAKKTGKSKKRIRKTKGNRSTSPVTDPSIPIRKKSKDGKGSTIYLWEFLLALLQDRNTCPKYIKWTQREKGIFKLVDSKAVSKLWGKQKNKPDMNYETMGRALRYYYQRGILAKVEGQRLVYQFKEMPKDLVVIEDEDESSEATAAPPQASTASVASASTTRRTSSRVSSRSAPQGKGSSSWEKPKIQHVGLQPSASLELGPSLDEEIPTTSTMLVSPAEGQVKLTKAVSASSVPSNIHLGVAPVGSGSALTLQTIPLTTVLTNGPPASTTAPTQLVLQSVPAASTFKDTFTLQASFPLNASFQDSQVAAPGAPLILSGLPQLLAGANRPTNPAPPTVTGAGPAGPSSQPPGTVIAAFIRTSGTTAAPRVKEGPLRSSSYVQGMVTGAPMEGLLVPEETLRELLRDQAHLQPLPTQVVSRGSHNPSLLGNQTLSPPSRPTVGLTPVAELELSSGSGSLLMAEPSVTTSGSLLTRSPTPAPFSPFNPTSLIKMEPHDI
Chain of CRX (O43186 whole entry): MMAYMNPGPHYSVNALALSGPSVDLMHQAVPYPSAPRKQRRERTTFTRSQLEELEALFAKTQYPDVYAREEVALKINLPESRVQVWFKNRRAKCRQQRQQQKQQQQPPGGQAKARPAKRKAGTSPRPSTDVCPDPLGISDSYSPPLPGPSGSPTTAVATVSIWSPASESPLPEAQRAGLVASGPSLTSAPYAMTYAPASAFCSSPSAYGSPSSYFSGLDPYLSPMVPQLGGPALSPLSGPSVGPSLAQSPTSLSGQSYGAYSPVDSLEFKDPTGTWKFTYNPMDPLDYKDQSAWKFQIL
Chain of ELF1 (P32519 whole entry): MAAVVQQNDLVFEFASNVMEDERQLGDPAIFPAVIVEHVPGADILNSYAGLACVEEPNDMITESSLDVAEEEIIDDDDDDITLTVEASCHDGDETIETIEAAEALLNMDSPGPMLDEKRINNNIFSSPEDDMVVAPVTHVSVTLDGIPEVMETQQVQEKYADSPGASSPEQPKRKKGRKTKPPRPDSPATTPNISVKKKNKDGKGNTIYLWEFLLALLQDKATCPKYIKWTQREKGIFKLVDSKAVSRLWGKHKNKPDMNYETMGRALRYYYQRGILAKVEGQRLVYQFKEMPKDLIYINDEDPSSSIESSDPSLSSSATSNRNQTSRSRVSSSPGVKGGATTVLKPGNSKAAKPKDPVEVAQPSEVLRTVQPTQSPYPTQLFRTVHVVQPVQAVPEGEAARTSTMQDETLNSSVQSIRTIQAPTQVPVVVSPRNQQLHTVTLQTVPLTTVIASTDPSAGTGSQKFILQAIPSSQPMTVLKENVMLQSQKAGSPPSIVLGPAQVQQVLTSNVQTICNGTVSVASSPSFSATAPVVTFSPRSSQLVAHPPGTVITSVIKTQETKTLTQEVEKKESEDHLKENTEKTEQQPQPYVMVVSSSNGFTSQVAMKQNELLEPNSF
Chain of SPIB (Q01892 whole entry): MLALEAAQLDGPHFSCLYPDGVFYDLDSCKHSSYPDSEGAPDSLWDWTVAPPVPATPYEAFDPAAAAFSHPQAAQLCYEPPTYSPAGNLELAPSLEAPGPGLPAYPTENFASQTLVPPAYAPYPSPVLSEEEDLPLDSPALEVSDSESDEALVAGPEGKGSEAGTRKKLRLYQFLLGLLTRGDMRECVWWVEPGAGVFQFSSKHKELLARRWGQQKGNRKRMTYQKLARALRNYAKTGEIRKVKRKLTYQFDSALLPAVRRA
Chain of HSF1 (Q00613 whole entry): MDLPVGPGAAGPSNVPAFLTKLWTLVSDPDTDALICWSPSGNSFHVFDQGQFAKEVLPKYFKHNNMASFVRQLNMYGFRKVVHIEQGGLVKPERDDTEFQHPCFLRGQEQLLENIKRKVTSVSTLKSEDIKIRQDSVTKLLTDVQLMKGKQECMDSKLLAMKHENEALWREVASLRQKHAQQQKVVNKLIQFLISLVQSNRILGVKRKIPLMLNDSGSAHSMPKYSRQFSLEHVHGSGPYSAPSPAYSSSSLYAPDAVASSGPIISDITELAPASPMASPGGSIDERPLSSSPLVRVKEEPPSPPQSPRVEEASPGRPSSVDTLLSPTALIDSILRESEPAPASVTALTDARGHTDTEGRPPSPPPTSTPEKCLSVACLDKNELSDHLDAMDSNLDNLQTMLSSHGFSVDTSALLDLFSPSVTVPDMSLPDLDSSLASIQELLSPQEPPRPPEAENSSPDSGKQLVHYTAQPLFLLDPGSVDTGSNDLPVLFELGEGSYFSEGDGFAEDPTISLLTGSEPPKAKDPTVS
Chain of ETV5 (P41161 whole entry): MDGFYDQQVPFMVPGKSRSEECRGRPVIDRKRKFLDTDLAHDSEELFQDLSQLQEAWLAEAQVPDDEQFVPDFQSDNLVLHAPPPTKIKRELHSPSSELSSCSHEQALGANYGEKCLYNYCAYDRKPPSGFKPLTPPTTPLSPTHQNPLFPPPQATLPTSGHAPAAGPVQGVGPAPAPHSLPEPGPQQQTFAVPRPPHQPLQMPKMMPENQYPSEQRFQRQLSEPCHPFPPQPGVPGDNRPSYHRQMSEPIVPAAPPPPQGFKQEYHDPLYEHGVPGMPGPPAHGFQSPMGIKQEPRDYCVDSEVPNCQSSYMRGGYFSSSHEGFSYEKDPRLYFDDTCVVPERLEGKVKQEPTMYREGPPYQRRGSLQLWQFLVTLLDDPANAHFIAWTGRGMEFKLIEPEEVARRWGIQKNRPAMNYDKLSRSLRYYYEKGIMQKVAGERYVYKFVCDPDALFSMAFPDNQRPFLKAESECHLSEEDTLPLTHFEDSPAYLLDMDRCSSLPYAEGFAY

Sequence: TATCTG
- binding signal (FLI1): 1.3 fold enrichment (6-mer frequency, TF over GST control)
- binding signal (ELK1): 1.12 fold enrichment (6-mer frequency, TF over GST control)
- binding signal (GABPA): 1.21 fold enrichment (6-mer frequency, TF over GST control)
- binding signal (ERG): 1.25 fold enrichment (6-mer frequency, TF over GST control)
- binding signal (ELF1): 1.26 fold enrichment (6-mer frequency, TF over GST control)
- binding signal (EHF): 1.16 fold enrichment (6-mer frequency, TF over GST control)
- binding signal (SPI1): 1.21 fold enrichment (6-mer frequency, TF over GST control)
- binding signal (SPIB): 1.16 fold enrichment (6-mer frequency, TF over GST control)
- binding signal (ELK3): 1.21 fold enrichment (6-mer frequency, TF over GST control)
- binding signal (FEV): 1.15 fold enrichment (6-mer frequency, TF over GST control)
- binding signal (ETV5): 1.15 fold enrichment (6-mer frequency, TF over GST control)
- binding signal (HSF1): 1.36 fold enrichment (6-mer frequency, TF over GST control)
- binding signal (SPIC): 1.17 fold enrichment (6-mer frequency, TF over GST control)
- binding signal (ELF4): 1.14 fold enrichment (6-mer frequency, TF over GST control)
- binding signal (ELK4): 1.25 fold enrichment (6-mer frequency, TF over GST control)
- binding signal (ETV2): 1.33 fold enrichment (6-mer frequency, TF over GST control)
- binding signal (CRX): 1.46 fold enrichment (6-mer frequency, TF over GST control)
- binding signal (ETV1): 1.2 fold enrichment (6-mer frequency, TF over GST control)

Sequence: CCACGA
- binding signal (FLI1): 1.18 fold enrichment (6-mer frequency, TF over GST control)
- binding signal (ELK1): 1.17 fold enrichment (6-mer frequency, TF over GST control)
- binding signal (GABPA): 1.19 fold enrichment (6-mer frequency, TF over GST control)
- binding signal (ERG): 1.12 fold enrichment (6-mer frequency, TF over GST control)
- binding signal (ELF1): 1.1 fold enrichment (6-mer frequency, TF over GST control)
- binding signal (EHF): 1.23 fold enrichment (6-mer frequency, TF over GST control)
- binding signal (SPI1): 1.12 fold enrichment (6-mer frequency, TF over GST control)
- binding signal (SPIB): 1.06 fold enrichment (6-mer frequency, TF over GST control)
- binding signal (ELK3): 1.16 fold enrichment (6-mer frequency, TF over GST control)
- binding signal (FEV): 1.11 fold enrichment (6-mer frequency, TF over GST control)
- binding signal (ETV5): 1.02 fold enrichment (6-mer frequency, TF over GST control)
- binding signal (HSF1): 1.12 fold enrichment (6-mer frequency, TF over GST control)
- binding signal (SPIC): 1.17 fold enrichment (6-mer frequency, TF over GST control)
- binding signal (ELF4): 1.1 fold enrichment (6-mer frequency, TF over GST control)
- binding signal (ELK4): 1.18 fold enrichment (6-mer frequency, TF over GST control)
- binding signal (ETV2): 1.09 fold enrichment (6-mer frequency, TF over GST control)
- binding signal (CRX): 1 fold enrichment (6-mer frequency, TF over GST control)
- binding signal (ETV1): 1.02 fold enrichment (6-mer frequency, TF over GST control)
